Data reported in PubChem BioAssay AID1159580 (chemical genetic matrix, 2015).
Values joined by “and” are separate entries in the source; they are usually repeats but may differ in a detail not shown here. Identical values can stand only once. Hit rate of the full screen: of about 5,500 compounds, about 2,000 (36%) were called active. Inconclusive results (about 18%) are left out. Cut-off read from the data, not from the text of the source: active = normalized growth mostly below about 0.91 (no sharp cut-off); inconclusive = no clear call, values can overlap the other calls; inactive = mostly above about 0.92. The list shows a part of the results.

Assay: chemical genetic growth profiling, strain panel (AID 1159580);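 note: tested at 20 µM; growth read once vehicle control cultures reached saturation at 30 °C; 1 = growth at the plate median or of vehicle wells; lower values mean less growth of the strain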
Details: S. cerevisiae deletion strains, growth OD

Measured: normalized growth

C=C1C[C@]23C[C@@]1(O)CC[C@H]2[C@@]12C=C[C@H](O)[C@@](C)(C(=O)O1)[C@H]2[C@@H]3C(=O)O
inactive: locus YAL013W, strain DEP1, active compounds read low 0.998 | locus YAL021C, strain ccr4, active compounds read low 0.976 | locus YAL026C, strain drs2, active compounds read low 1.04 | locus YAL030W, strain snc1, active compounds read low 1.03 | locus YBL061C, strain skt5, active compounds read low 1.02 | locus YBR009C, strain hhf1, active compounds read low 1.02 | locus YBR021W, strain FUR4, active compounds read low 1.01 | locus YBR023C, strain chs3, active compounds read low 1.02 | locus YBR171W, strain sec66, active compounds read low 1.03 | locus YBR229C, strain ROT2, active compounds read low 0.956 | locus YBR231C, strain swc5, active compounds read low 1.03 | locus YBR279W, strain paf1, active compounds read low 1.02 | locus YCL011C, strain gbp2, active compounds read low 1.03 | locus YCL016C, strain dcc1, active compounds read low 0.997 | locus YCL029C, strain bik1, active compounds read low 0.984 | locus YCL069W, strain vba3, active compounds read low 1.03 | locus YCR088W, strain abp1, active compounds read low 1.02 | locus YDL005C, strain med2, active compounds read low 1.03 | locus YDL035C, strain GPR1, active compounds read low 0.982 | locus YDL040C, strain nat1, active compounds read low 1.03 | locus YDL074C, strain BRE1, active compounds read low 1.02 | locus YDL101C, strain DUN1, active compounds read low 0.999 | locus YDL134C, strain PPH21, active compounds read low 1.03 | locus YDL185W, strain tfp1, active compounds read low 0.978 | locus YDL192W, strain arf1, active compounds read low 0.986 | locus YDR001C, strain nth1, active compounds read low 1.03 | locus YDR069C, strain doa4, active compounds read low 1.03 | locus YDR101C, strain arx1, active compounds read low 0.967 | locus YDR137W, strain rgp1, active compounds read low 1.03 | locus YDR150W, strain NUM1, active compounds read low 0.996 | locus YDR159W, strain sac3, active compounds read low 1.04 | locus YDR162C, strain NBP2, active compounds read low 0.976 | locus YDR195W, strain ref2 1 | locus YDR297W, strain sur2, active compounds read low 1.02 | locus YDR318W, strain mcm21, active compounds read low 0.984 | locus YDR334W, strain swr1, active compounds read low 1.02 | locus YDR335W, strain msn5, active compounds read low 1.02 | locus YDR388W, active compounds read low 0.998 | locus YDR392W, strain spt3, active compounds read low 0.885 | locus YDR502C, strain sam2, active compounds read low 1.03 | locus YEL003W, strain gim4, active compounds read low 1.02 | locus YEL037C, strain rad23, active compounds read low 1.02 | locus YEL061C, strain CIN8 (second series), active compounds read low 1.02 | locus YEL061C, strain CIN8, active compounds read low 1 | locus YER015W, strain faa2, active compounds read low 1.02 | locus YER016W, strain bim1, active compounds read low 1.03 | locus YER110C, active compounds read low 0.98 | locus YER111C, strain swi4, active compounds read low 1 | locus YER155C, strain BEM2 (second series), active compounds read low 1 | locus YER155C, strain BEM2, active compounds read low 0.991 | locus YER167W, strain BCK2, active compounds read low 0.989 | locus YFR010W, strain ubp6, active compounds read low 1.03 | locus YGL078C, strain dbp3, active compounds read low 1.02 | locus YGL086W, strain mad1, active compounds read low 1.01 | locus YGL167C, strain pmr1, active compounds read low 1.03 | locus YGL173C, strain kem1, active compounds read low 1.05 | locus YGL227W, strain vid30, active compounds read low 1.02 | locus YGL240W, strain doc1, active compounds read low 1.02 | locus YGL248W, strain PDE1, active compounds read low 1.01 | locus YGL253W, strain hxk2, active compounds read low 1.05 | locus YGR135W, strain pre9, active compounds read low 1.07 | locus YGR252W, strain gcn5, active compounds read low 1.05 | locus YHR013C, strain ard1, active compounds read low 1.02 | locus YHR027C, strain rpn1, active compounds read low 1.03 | locus YHR030C, strain SLT2, active compounds read low 0.996 and 1 | locus YHR079C, strain IRE1 (second series), active compounds read low 0.998 | locus YHR079C, strain IRE1, active compounds read low 0.998 | locus YHR094C, strain hxt1, active compounds read low 0.991 | locus YHR129C, strain ARP1, active compounds read low 0.998 | locus YHR142W, strain chs7, active compounds read low 1.04 | locus YHR200W, strain rpn10, active compounds read low 1.01 | locus YIL066C, strain RNR3, active compounds read low 0.98 | locus YIL073C, strain SPO22, active compounds read low 1.07 | locus YIL125W, strain kgd1, active compounds read low 1 | locus YIR030C, strain dcg1, active compounds read low 0.994 | locus YJL092W, strain hpr5, active compounds read low 1.02 | locus YJL095W, strain BCK1 (second series), active compounds read low 1.02 | locus YJL095W, strain BCK1, active compounds read low 1.06 and 1.01 | locus YJL115W, strain asf1, active compounds read low 1.02 | locus YJL129C, strain trk1, active compounds read low 1.04 | locus YJL134W, strain LCB3, active compounds read low 0.99 | locus YJL154C, strain vps35, active compounds read low 1.03 | locus YJL164C, strain tpk1, active compounds read low 1.01 | locus YJL166W, strain qcr8, active compounds read low 1.03 | locus YJL168C, strain set2, active compounds read low 1.01 | locus YJL187C, strain SWE1 (second series), active compounds read low 1.01 | locus YJL187C, strain SWE1, active compounds read low 1.03 | locus YJR043C, strain POL32, active compounds read low 0.96 | locus YJR066W, strain TOR1, active compounds read low 0.962 | locus YKL009W, strain mrt4, active compounds read low 1.03 | locus YKL068W, active compounds read low 1 | locus YKL085W, strain MDH1 (second series), active compounds read low 0.99 | locus YKL085W, strain MDH1, active compounds read low 0.99 | locus YKL160W, strain elf1, active compounds read low 0.998 | locus YKR001C, strain vps1, active compounds read low 1.01 | locus YKR026C, strain gcn3, active compounds read low 1.02 | locus YKR091W, strain srl3, active compounds read low 1.03 | locus YLL001W, strain dnm1, active compounds read low 0.986 | locus YLL026W, active compounds read low 1.02 | locus YLL041C, strain sdh2, active compounds read low 1.02 | locus YLR027C, strain aat2, active compounds read low 1.03 | locus YLR039C, strain RIC1, active compounds read low 0.989 | locus YLR058C, strain SHM2, active compounds read low 0.98 | locus YLR102C, strain apc9, active compounds read low 0.995 | locus YLR113W, strain HOG1, active compounds read low 0.998 | locus YLR221C, strain rsa3, active compounds read low 1.04 | locus YLR258W, strain gsy2, active compounds read low 1.02 | locus YLR262C, strain YPT6 (second series), active compounds read low 1.03 | locus YLR268W, strain sec22, active compounds read low 0.97 | locus YLR320W, strain mms22, active compounds read low 1.05 | locus YLR342W, strain FKS1, active compounds read low 1.03 | locus YLR357W, strain rsc2, active compounds read low 0.994 | locus YLR370C, strain arc18, active compounds read low 1.02 | locus YLR371W, strain rom2, active compounds read low 0.992 | locus YLR384C, strain iki3, active compounds read low 1.04 | locus YLR418C, strain cdc73, active compounds read low 1.09 | locus YML016C, strain PPZ1, active compounds read low 0.984 | locus YML032C, strain rad52, active compounds read low 0.984 | locus YML120C, strain ndi1, active compounds read low 1.01 | locus YML124C, strain tub3, active compounds read low 0.984 | locus YMR058W, strain fet3, active compounds read low 1.03 | locus YMR078C, strain ctf18, active compounds read low 0.999 | locus YMR125W, strain sto1, active compounds read low 1.01 | locus YMR129W, active compounds read low 1.02 | locus YMR205C, strain PFK2, active compounds read low 1.02 | locus YMR223W, strain ubp8, active compounds read low 1.01 | locus YMR231W, strain pep5, active compounds read low 1.01 | locus YMR263W, strain SAP30, active compounds read low 0.994 | locus YMR307W, strain GAS1, active compounds read low 0.969 | locus YNL067W, strain RPL9B, active compounds read low 1 | locus YNL071W, strain lat1, active compounds read low 1.02 | locus YNL128W, strain TEP1, active compounds read low 0.976 | locus YNL153C, strain GIM3, active compounds read low 1.02 | locus YNL183C, strain NPR1, active compounds read low 0.958 | locus YNL209W, strain ssb2, active compounds read low 1.03 | locus YNL233W, strain BNI4, active compounds read low 1.04 | locus YNL248C, strain rpa49, active compounds read low 1.05 | locus YNL250W, strain rad50, active compounds read low 0.998 | locus YNL271C, strain bni1, active compounds read low 0.982 | locus YNL298W, strain CLA4, active compounds read low 0.987 | locus YNL307C, strain MCK1, active compounds read low 1.01 | locus YNL322C, strain KRE1 (second series), active compounds read low 1 | locus YNR049C, strain mso1, active compounds read low 1.02 | locus YNR052C, strain pop2, active compounds read low 1.03 | locus YOL006C, strain TOP1, active compounds read low 0.967 | locus YOL012C, strain htz1 1.07 | locus YOL147C, strain pex11, active compounds read low 0.99 | locus YOR001W, strain rrp6, active compounds read low 1.04 | locus YOR061W, strain CKA2, active compounds read low 0.962 | locus YOR069W, strain VPS5, active compounds read low 0.996 | locus YOR070C, strain gyp1, active compounds read low 1.01 | locus YOR080W, strain dia2, active compounds read low 1 | locus YOR083W, strain WHI5, active compounds read low 0.997 | locus YOR106W, strain vam3, active compounds read low 0.982 | locus YOR136W, strain idh2, active compounds read low 0.989 | locus YOR144C, strain elg1, active compounds read low 0.991 | locus YOR184W, strain ser1, active compounds read low 0.954 | locus YOR231W, strain MKK1, active compounds read low 0.98 | locus YOR265W, strain rbl2, active compounds read low 1.02 | locus YOR270C, strain vph1, active compounds read low 1.11 | locus YOR290C, strain snf2, active compounds read low 0.985 | locus YOR316C, strain cot1, active compounds read low 0.984 | locus YPL051W, strain arl3, active compounds read low 0.992 | locus YPL078C, strain atp4, active compounds read low 0.995 | locus YPL106C, strain sse1, active compounds read low 0.993 | locus YPL240C, strain hsp82, active compounds read low 1.01 | locus YPL241C, strain CIN2, active compounds read low 0.997 | locus YPL256C, strain CLN2, active compounds read low 0.992 | locus YPR119W, strain clb2, active compounds read low 1.01 | locus YPR141C, strain kar3, active compounds read low 0.981 | locus YPR163C, strain tif3, active compounds read low 0.989 | locus YPR167C, strain met16, active compounds read low 1.01 | strain wtn01, active compounds read low 0.974
